# A3G deaminase = inhibitors of human APOBEC3G DNA deaminase. recombinant A3G, ssDNA deamination FAM/TAMRA fluorescence. Q9HC16. actives 0.28% (n = 330,000). inhibition, % at 20 µM;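 active = inhibition of at least 40% at 20 µM, with no more than 30% in the related APOBEC3A deaminase screen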;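 also: plate controls were DMSO wells with A3G for no effect and wells lacking A3G enzyme for full effect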
# Target sequence (Q9HC16 whole entry, looked up): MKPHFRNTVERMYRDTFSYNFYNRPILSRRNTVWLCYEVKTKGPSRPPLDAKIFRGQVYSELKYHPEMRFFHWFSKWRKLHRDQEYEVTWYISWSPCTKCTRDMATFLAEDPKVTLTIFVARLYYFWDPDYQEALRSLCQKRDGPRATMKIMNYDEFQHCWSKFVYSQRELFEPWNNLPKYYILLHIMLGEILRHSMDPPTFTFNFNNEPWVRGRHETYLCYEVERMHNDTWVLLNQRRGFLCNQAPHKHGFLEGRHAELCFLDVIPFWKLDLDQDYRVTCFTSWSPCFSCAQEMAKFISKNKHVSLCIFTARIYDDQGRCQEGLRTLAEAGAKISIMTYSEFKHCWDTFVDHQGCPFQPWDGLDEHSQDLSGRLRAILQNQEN
# aDG glyco up = alpha-DG glycosylation activation; Pro5-aDG cells, alpha-DG glycosylation AlphaScreen (IIH6); 0% Pro5, 100% B10-LARGE cell signal; activation, % at 10 µM; actives 0.22% (n = 360,000);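 active = activation of at least 8% versus controls, or a plate z-score of at least 8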;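 also: Pro5 are CHO cells carrying HIG-tagged alpha-DG that lacks glycosylation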
# rCAG RNA binder = r(CAG) repeat RNA binding; inhibition, % at 3 µM; TO-PRO-1 dye displacement fluorescence; actives 1.3% (n = 370,000); AID 651821;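 active = inhibition above the plate cutoff, the mean of all test compounds on that plate plus 3 SD, cut at about 35% in these data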;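 also: 0% = DMSO alone and 100% = 100 µM mitoxantrone as full dye displacement; higher means more dye released from RNA so lower well fluorescence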
# PHOSPHO1 inh = blocks human PHOSPHO1 phosphatase activity | Q8TCT1 | recombinant PHOSPHO1, absorbance phosphatase assay | inhibition, % at 13.3 µM | actives 1.1% (n = 290,000); in the data active = inhibition above about 60%
# ALR inh = inhibitors of human sulfhydryl oxidase ALR; inhibition, % (no concentration beside the values); purified ALR, DTT oxidation, H2O2 HRP-luminol luminescence; P55789; actives 3.8% (n = 290,000);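 active = mean replicate inhibition above about 79%, with every replicate also reaching it, limit read from the data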
# Target sequence (P55789 whole entry, looked up): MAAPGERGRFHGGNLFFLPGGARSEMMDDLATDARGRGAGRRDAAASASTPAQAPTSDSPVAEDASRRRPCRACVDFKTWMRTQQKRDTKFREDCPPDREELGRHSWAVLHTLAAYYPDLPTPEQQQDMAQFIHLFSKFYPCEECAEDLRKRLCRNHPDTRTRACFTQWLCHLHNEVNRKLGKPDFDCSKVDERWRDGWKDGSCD
# A3A deaminase = blocks human APOBEC3A ssDNA deamination. P31941. recombinant A3A, FAM/TAMRA ssDNA deamination fluorescence. inhibition, % at 20 µM. actives 0.41% (n = 330,000);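 active = at least 40% inhibition at 20 µM here, with at most 30% in a related deaminase screen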;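 also: plate controls were A3A with DMSO for no effect and wells lacking A3A enzyme for full effect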
# * marks the source's active call; other numbers are inactive results; . = not tested or not shown. Rows were chosen to be rich in hits. Some 5.4% of all compounds tested hit in one or more screens of this group.
SMILES,A3G deaminase,aDG glyco up,rCAG RNA binder,PHOSPHO1 inh,ALR inh,A3A deaminase
O=S(=O)(Nc1ncccn1)c1ccc(NC(=S)Nc2cccc(Cl)c2)cc1,-4.9,.,.,12.1,11.7,-2.3
COc1cccc(NC(=O)CSc2nnc(-c3cccc(OC(C)C)c3)n2N)c1,-0.1,0.1,-1.8,88.2*,.,-0.1
CC(=O)n1nc(-c2ccco2)nc1N,-0.8,2.7,0.6,-10.9,0.4,-1.5
Cc1cccc(NC(=O)c2ccc([N+](=O)[O-])s2)n1,-5.7,7.2*,1.2,-18.5,-23.7,-4.2
COc1ccc(CNC(=O)c2sc(=S)n(-c3ccc(OC)cc3)c2N)cc1,6.4,-0.3,.,95.4*,-6.3,0.2
N#CCC(=O)Nc1ccc(C(=O)OCC(=O)c2ccc3c(c2)OCO3)cc1,1.5,-0.1,17.5,.,99.2*,-4.5
Cc1ccc(CNC(=O)OC(C)(C)C)c(/C=C/S(=O)(=O)NCc2ccc(F)cc2)c1,.,.,-2.3,.,.,.
CCOc1ccc(NC(=NCc2ccc3c(c2)OCO3)SC2CC(=O)N(c3ccc(OCC)cc3)C2=O)cc1 (configuration not stated),0.9,2.3,4.0,-20.8,1.7,-0.4
Cc1ccc(O)c(C2=NCCNC(C(F)(F)C(F)F)=C2)c1,-8.2,-0.2,2.3,-2.1,98.5*,-6.4
COc1ccc(N2CSC3=C(C#N)C(c4cccs4)CC(=O)N3C2)cc1 (configuration not stated),.,-0.2,1.0,89.4*,11.1,.
CC1=Nc2ccc3ccccc3c2C1(C)C,-9.3,0.0,-2.8,62.9*,-17.6,-4.2
CCOC(=O)C1C(=O)NC(c2ccccc2)=NC1c1ccc(F)cc1 (configuration not stated),-2.3,0.2,-2.0,40.3,98.1*,-3.4
COC(=O)C1CN(C2CC2)CCS(=O)(=O)N1Cc1cn(Cc2ccc(Cl)cc2)nn1 (configuration not stated),.,.,-0.7,.,.,.
Cc1ccc(-c2nc(C#N)c(NCCN3CCCCC3)o2)cc1,-14.2,0.5,-7.5,-22.8,92.4*,-3.0
COC(=O)CC1SC(=O)NC1=Nc1ccc(O)cc1 (configuration not stated),-4.3,-0.2,2.1,-31.5,95.6*,-2.4
Cc1ccc(C)c(NC(=O)CN2C(=O)c3ccccc3C2=O)c1,-5.9,-0.2,2.3,.,2.1,-1.2
S=c1[nH]nc(Cc2ccccc2)n1-c1ccccc1,38.1,-0.1,-1.0,28.1,86.8*,-4.1
O=C(CSc1nnc(-c2ccccn2)n1Cc1ccco1)Nc1ccc(Oc2ccccc2)cc1,.,.,5.4,.,.,.
CC(=O)Nc1ccc(N2CCCCC2)c(C(=O)Nc2cccc(C)c2)c1,-10.5,0.3,0.5,-0.6,97.4*,-1.7
C[C@@H]1CNC(=O)c2c(C(=O)N[C@@H](Cc3c[nH]c4ccccc34)C(=O)OC(C)(C)C)ncn21,.,-0.2,0.9,.,.,.
CC(=O)Nc1ccc(C2=NNC(=Nc3ccc(S(=O)(=O)N4CCOCC4)cc3)SC2)cc1,-4.7,-0.2,20.0,65.4*,-6.2,0.3
C=CCn1c(=S)[nH]c2sccc2c1=O,-5.2,0.5,4.9,36.0,97.6*,-1.5
CN(C)S(=O)(=O)c1ccc(C(=O)NCCN2C(=O)S/C(=C\c3cccnc3)C2=O)cc1,-1.9,-0.5,1.4,29.9,-4.5,3.9
Oc1ccc(/C=N/N=C(c2ccccc2)c2ccccc2)c(O)c1O,.,0.1,30.0,-3.4,98.5*,.
CCOC(=O)Cn1cc(CN2C(C(=O)OC)CN(Cc3ccc(F)cc3)CCS2(=O)=O)nn1 (configuration not stated),.,.,-0.9,.,.,.
SMILES,A3G deaminase,aDG glyco up,rCAG RNA binder,PHOSPHO1 inh,ALR inh,A3A deaminase
COC(=O)c1ccc(CN2C(=O)NC3(CCCCC3C)C2=O)o1 (configuration not stated),-0.6,1.3,1.6,69.9*,12.8,7.7
Cc1csc(SCC(=O)c2ccc(S(=O)(=O)N3CCOCC3)cc2)n1,-4.1,-0.1,13.0,77.8*,.,-2.1
O=C(Cn1c(=O)oc2cc(S(=O)(=O)N3CCc4ccccc43)ccc21)NC1CCCC1,-1.0,0.0,8.8,6.4,96.2*,5.8
CC(COc1ccc(F)cc1)CN1CCC(C(O)(c2ccccc2)c2ccccc2)CC1 (configuration not stated),.,.,1.6,.,.,.
C#CCCCN([C@@H](CC(C)C)C(=O)OC)S(=O)(=O)c1ccc(F)cc1Br,.,.,-3.5,.,.,.
CCOC(=O)c1sc(NC(=O)CSc2n[nH]c(-c3ccncc3)n2)c(C#N)c1C,2.9,-0.2,12.7,25.7,12.8,2.3
COC(=O)C1C(c2ccccc2)C(C(=O)O)C1c1ccccc1 (configuration not stated),-3.4,-0.1,-3.5,57.3,-3.5,-1.8
CCCNC(=S)Nc1ccccc1,-2.4,-0.1,-2.8,33.1,89.6*,-2.7
CCN(CC)C(=O)CSc1nnc(-c2ccc(C(C)(C)C)cc2)n1-c1ccc(Cl)cc1,.,.,2.7,.,.,.
Cn1c(-c2ccccc2)cnc1NCc1cc2c(cc1[N+](=O)[O-])OCO2,-9.0,0.5,2.5,14.7,97.7*,-3.8
CN1C(=O)c2cc(NC(=O)Nc3ccc(F)c(F)c3)ccc2OC[C@H]2O[C@@H](CC(=O)O)CC[C@H]21,.,.,3.5,.,.,.
COc1ccc(CN(CC2CCCO2)S(=O)(=O)c2ccc(C(=O)O)cc2)cc1OC (configuration not stated),-4.1,0.0,5.0,97.1*,-11.0,-2.4
O=S1(=O)c2ccc(N3CCC[C@@H]3CO)cc2O[C@@H]2CCN1C2,.,.,3.1,.,.,.
COc1ccc(C2CC(=O)C(c3cccc(C)c3)=CN2Cc2ccccc2)cc1 (configuration not stated),.,.,3.3,.,.,.
COc1cc(CC(=O)OCC(=O)Nc2cc([N+](=O)[O-])ccc2F)cc(OC)c1OC,-6.2,-0.1,-4.5,4.4,7.3,-2.0
CCn1c(SCC(=O)NN=Cc2ccc(C(=O)O)cc2)nc2ccccc21,.,.,1.1,.,.,.
O=C(Cc1cccc2ccccc12)Nc1ccc(O)cc1C(=O)O,-1.4,-0.1,8.4,.,96.9*,1.0
O=C(Cc1cn(Cc2ccccc2)c2ccccc12)Nc1ccc(Oc2cccnc2)cc1,.,.,10.6,.,.,.
CNc1nn(-c2cccc(Cl)c2)nc1N,-7.9,-0.4,5.2,-20.5,98.7*,-0.5

# Screening data as filed in PubChem BioAssay.
